Tests used:
Experiment in all cases: log2 ratio of Biotin-Ahx-Ub-VS probe labelling (fragment/DMSO); higher = less target engagement (more negative = stronger competition), active = hit call of the paper (q ≤ 0.05, log2 ratio ≤ -1)
Settings in all cases: compound concentration: 200 uM; treatment time: 3 h
USP34 = USP34 (UniProt Q70CQ2)
Summary of the method: (§1)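 HEK293T lysate in Tris/CHAPS/IGEPAL buffer with protease inhibitors (495 µg per sample) was given fragment at 200 µM or vehicle for 3 h, in triplicate. It then received Biotin-Ahx-Ub-VS at 0.5 µM final for 1 h. Labelled DUBs were NeutrAvidin-enriched, digested with LysC and trypsin, and run by diaPASEF LC-MS/MS. Values are average log2 fragment/vehicle ratios by unpaired t-test on global-median-normalised Spectronaut quantities of proteins with ≥2 unique peptides.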

USP36 = molecular target: T1, USP36 (UniProt Q9P275)
T1 sequence (whole entry): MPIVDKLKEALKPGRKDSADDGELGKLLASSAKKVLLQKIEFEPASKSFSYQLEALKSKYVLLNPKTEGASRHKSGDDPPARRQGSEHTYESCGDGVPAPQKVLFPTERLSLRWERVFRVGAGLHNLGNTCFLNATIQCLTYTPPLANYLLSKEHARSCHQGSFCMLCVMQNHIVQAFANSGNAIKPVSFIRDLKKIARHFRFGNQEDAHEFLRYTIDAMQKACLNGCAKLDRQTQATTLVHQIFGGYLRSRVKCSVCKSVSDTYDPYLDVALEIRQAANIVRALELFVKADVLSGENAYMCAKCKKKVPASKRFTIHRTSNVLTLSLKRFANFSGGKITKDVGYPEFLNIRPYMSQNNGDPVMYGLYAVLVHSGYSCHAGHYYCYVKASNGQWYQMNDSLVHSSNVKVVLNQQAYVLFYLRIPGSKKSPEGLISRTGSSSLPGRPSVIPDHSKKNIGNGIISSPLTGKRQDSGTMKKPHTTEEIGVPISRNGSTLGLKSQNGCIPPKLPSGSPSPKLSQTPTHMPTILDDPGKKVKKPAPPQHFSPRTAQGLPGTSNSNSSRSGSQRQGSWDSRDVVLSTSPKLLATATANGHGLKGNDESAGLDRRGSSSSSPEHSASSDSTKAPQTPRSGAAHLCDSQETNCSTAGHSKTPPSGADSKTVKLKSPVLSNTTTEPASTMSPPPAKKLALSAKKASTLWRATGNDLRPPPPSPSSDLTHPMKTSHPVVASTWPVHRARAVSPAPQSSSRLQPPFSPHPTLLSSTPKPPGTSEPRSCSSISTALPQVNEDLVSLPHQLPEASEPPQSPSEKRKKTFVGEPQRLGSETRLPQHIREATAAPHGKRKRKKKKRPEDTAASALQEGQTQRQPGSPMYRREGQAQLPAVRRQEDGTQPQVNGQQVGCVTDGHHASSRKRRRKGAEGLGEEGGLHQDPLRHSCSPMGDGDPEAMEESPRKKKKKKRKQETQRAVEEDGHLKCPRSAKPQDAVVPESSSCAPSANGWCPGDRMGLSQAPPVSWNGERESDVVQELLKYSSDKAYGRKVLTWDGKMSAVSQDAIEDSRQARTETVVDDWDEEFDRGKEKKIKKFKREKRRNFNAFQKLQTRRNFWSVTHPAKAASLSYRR
Summary of the method: as §1

USP38 = molecular target: T2, USP38 (UniProt Q8NB14)
T2 sequence (whole entry): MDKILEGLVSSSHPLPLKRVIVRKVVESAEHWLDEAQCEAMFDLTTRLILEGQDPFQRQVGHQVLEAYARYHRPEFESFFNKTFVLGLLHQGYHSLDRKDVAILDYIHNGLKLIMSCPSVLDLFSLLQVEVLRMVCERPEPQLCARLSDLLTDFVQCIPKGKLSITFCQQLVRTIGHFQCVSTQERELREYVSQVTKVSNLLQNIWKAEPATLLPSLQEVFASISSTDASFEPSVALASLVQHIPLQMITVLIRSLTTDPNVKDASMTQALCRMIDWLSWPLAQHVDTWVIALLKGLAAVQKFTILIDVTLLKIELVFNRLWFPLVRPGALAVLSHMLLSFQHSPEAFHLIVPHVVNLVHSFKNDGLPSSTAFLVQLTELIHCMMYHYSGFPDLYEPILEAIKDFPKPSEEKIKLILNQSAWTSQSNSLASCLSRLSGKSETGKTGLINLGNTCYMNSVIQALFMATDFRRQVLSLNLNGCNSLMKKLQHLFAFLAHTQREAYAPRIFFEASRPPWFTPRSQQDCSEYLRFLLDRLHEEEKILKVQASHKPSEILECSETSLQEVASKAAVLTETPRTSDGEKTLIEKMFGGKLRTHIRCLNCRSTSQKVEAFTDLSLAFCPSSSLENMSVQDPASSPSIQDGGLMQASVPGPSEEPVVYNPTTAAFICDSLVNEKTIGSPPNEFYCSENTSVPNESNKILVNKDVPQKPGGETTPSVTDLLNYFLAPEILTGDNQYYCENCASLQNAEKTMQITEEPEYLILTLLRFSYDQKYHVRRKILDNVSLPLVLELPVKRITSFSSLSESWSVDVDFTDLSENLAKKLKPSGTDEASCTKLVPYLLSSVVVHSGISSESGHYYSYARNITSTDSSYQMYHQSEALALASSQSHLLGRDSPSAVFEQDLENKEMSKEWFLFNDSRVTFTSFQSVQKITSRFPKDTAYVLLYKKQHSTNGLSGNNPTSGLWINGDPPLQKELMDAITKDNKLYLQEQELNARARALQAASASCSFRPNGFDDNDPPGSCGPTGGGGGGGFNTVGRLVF
Summary of the method: as §1

USP39 = molecular target: T3, USP39 (UniProt Q53GS9)
T3 sequence (whole entry): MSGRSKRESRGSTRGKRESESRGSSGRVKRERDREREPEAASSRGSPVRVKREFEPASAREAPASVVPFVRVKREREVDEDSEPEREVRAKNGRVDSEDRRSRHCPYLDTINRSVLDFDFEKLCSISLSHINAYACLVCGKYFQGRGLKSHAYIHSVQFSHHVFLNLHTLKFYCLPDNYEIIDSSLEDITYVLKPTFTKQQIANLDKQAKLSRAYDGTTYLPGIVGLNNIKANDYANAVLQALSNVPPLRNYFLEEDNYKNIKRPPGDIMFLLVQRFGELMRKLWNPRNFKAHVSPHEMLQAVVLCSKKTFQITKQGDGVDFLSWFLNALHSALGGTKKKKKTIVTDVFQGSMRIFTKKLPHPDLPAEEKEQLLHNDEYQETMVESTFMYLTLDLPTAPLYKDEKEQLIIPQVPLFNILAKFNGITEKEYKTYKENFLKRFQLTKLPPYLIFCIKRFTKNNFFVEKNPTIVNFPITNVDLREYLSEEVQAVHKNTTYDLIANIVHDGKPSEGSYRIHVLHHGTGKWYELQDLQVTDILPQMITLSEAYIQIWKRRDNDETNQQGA
Summary of the method: as §1

USP4 = molecular target: T4, USP4 (UniProt Q13107)
T4 sequence (whole entry): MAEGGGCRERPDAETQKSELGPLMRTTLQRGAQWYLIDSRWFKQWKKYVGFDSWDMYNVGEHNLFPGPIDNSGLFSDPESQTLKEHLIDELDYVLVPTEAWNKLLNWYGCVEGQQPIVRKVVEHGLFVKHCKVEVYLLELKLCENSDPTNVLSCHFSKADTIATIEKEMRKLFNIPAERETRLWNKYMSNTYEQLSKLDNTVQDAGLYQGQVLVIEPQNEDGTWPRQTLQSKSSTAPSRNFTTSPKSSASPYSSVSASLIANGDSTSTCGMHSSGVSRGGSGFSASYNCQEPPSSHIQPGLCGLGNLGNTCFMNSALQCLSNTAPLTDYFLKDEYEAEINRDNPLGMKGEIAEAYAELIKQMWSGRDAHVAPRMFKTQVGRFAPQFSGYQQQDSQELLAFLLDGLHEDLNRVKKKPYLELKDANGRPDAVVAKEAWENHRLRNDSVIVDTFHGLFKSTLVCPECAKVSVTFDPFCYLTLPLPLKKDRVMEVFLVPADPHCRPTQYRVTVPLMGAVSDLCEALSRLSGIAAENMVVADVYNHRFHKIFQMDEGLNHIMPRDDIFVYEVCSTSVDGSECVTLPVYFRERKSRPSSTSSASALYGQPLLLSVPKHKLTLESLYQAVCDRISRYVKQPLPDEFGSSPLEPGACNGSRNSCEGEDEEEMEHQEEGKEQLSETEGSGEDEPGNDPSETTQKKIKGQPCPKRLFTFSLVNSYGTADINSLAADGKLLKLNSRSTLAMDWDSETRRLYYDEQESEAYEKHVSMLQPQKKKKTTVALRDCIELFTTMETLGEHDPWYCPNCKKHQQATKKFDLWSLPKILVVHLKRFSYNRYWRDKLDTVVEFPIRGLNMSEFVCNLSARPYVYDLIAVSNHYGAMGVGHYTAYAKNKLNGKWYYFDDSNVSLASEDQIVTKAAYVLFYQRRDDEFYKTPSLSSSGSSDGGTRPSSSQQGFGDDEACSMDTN
Summary of the method: as §1

Measured: log2 ratio of Biotin-Ahx-Ub-VS probe labelling

Chain of USP34 (Q70CQ2 whole entry, the tested form may be a part): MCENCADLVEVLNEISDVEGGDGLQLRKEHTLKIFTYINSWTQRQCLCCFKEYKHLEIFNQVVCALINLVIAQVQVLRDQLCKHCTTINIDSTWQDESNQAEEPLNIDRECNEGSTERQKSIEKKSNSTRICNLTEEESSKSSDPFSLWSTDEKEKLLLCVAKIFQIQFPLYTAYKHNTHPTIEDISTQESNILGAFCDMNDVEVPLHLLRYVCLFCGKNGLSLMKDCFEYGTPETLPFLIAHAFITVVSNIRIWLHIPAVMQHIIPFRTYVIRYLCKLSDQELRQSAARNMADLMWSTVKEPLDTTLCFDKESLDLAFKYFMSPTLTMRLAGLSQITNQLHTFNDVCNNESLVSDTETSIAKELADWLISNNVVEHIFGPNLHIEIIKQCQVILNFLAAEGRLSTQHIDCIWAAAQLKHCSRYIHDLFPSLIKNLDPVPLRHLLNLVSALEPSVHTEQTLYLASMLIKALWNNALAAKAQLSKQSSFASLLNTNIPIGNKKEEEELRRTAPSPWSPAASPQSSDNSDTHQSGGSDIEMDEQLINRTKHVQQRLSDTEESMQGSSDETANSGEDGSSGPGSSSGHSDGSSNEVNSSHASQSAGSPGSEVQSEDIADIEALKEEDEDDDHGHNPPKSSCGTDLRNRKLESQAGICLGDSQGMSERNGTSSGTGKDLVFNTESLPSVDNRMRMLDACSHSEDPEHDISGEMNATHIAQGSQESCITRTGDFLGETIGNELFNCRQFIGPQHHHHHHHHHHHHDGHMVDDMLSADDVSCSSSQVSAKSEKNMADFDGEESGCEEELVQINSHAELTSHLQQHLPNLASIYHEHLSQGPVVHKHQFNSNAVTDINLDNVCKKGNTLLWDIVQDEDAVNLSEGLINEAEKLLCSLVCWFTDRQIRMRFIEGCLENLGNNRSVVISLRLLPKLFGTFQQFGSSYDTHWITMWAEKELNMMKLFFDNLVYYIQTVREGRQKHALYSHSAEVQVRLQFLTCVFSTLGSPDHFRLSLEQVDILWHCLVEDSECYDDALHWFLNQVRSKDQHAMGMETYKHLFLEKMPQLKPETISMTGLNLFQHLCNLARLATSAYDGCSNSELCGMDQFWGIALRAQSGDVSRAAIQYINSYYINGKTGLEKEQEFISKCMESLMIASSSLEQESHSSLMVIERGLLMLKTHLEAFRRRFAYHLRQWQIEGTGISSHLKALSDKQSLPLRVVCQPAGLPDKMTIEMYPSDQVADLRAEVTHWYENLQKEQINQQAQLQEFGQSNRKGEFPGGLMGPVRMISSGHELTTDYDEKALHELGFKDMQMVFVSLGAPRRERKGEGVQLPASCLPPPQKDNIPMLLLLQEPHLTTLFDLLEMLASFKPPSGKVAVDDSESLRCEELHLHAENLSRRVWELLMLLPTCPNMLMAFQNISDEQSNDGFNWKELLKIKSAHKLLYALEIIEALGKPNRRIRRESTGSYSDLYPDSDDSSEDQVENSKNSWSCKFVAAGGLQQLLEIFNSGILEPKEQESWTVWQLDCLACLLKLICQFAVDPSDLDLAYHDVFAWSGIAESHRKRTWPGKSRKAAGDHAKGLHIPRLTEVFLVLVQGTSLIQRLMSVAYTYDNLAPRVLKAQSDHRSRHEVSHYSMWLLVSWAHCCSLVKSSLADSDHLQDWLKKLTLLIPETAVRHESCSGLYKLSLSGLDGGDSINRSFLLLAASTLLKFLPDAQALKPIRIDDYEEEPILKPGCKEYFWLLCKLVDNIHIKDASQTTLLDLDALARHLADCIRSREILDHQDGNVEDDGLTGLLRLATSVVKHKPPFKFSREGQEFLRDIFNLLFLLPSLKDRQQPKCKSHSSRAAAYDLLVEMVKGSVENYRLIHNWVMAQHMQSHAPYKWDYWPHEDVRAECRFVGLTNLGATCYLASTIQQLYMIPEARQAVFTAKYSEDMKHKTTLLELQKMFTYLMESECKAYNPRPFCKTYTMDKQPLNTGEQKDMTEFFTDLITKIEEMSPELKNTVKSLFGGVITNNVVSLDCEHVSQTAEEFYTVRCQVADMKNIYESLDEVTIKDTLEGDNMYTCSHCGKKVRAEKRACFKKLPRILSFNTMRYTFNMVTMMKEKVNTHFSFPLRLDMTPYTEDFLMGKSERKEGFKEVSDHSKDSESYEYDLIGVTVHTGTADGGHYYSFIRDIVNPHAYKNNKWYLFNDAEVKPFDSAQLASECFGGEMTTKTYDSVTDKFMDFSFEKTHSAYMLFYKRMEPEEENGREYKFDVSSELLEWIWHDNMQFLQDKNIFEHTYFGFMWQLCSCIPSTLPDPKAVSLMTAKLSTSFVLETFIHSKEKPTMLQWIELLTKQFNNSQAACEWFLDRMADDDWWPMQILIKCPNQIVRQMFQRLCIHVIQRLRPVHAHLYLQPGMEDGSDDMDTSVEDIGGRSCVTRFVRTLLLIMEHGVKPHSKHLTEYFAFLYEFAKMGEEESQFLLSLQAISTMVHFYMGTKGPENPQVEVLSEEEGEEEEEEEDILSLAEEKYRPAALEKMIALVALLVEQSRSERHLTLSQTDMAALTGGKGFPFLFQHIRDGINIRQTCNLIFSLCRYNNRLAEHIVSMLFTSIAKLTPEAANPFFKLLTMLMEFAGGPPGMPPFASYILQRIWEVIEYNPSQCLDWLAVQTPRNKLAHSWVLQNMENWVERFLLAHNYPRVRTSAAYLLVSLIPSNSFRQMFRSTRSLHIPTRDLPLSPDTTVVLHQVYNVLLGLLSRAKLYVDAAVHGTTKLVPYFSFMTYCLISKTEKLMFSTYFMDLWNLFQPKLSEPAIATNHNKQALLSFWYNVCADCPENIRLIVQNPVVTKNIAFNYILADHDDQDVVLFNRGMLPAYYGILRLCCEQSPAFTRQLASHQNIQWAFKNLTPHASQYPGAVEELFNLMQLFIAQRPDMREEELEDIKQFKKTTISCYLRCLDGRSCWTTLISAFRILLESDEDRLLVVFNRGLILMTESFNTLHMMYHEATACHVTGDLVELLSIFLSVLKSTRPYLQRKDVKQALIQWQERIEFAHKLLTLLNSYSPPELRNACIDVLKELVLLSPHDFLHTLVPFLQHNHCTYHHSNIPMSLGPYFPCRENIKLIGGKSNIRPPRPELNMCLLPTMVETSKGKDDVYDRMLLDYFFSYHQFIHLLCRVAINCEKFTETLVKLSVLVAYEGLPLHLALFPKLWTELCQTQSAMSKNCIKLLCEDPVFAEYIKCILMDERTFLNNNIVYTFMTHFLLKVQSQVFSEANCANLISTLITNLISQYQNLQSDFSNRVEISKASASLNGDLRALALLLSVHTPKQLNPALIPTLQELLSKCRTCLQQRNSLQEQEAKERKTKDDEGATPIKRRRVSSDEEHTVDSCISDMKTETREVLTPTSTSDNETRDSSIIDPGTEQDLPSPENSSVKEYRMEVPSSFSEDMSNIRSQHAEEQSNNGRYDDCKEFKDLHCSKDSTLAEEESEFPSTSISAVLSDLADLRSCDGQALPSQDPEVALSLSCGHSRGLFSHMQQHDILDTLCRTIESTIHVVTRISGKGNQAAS

O=C(CCl)N1CCC2(CCC(O)CC2)CC1
inactive: USP34 -0.363 | USP36 -0.0873 | USP38 0.139 | USP39 0.333 | USP4 0.123
